Measurements taken from PubChem BioAssay (NCATS).
The source made the active and inactive calls. A call without a number means that no potency is given here. The call rests on the fitted dose curve; in most records, active means well fitted activation curve with a large enough effect; inconclusive means small, poorly fitted or top-dose-only effect; inactive means no such curve, though single readings can be large or run the other way.

What follows are compounds tested against Cytochrome P450 3A4 (Homo sapiens) (UniProt P08684) (assay: qHTS Assay for Activators of Cytochrome P450 3A4 (AID 885; further: nearly all actives have a fitted effect of over 65% in size)). Settings: recombinant CYP3A4, Luciferin-PPXE luminescence, 60 min; series mostly up to 11.4 µM.
Chain of Cytochrome P450 3A4 (Homo sapiens) (P08684 whole entry, looked up): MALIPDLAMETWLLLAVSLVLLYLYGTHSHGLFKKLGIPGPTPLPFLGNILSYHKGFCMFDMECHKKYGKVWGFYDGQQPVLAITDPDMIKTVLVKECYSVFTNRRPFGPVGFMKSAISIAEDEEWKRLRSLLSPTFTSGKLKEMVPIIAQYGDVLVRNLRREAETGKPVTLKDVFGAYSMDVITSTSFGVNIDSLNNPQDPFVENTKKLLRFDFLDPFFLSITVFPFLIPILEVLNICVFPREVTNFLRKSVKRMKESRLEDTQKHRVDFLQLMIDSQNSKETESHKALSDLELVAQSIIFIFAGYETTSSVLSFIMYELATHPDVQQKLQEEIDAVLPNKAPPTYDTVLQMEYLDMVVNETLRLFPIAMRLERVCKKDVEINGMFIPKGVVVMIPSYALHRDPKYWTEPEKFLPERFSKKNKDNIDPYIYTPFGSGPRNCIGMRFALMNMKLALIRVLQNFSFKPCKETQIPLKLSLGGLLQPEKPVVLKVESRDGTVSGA
Protocol: NIH Molecular Libraries Screening Centers Network [MLSCN]
NIH Chemical Genomics Center [NCGC]
The P450 gene superfamily is involved in the metabolism and clearance of xenobiotics. This assay used human CYP3A4 to measure the dealkylation of luciferin-6' phenylpiperazinylyl (Luciferin-PPXE; […]) to luciferin. The luciferin is then measured by luminescence after the addition of a luciferase detection reagent. Luciferin-PPXE concentration in the assay was equal to its KM for CYP3A4. Inhibitors and some substrates limit the production of luciferin, and decrease measured luminescence; activators increase the production of luciferin and luminescence.
NCGC Assay Protocol Summary:
Two uL of enzyme and substrate mix (final concentrations: 20nM CYP3A4, 25uM Luciferin-PPXE, 200mM KPO4) were dispensed into a white, solid bottom 1536-well microtiter plate. 23nL of compound was transferred by a pin tool. The plate was incubated at RT for 10 min. Two uL of an NADPH regeneration solution (Promega supplied reagent) was dispensed and the reaction was allowed to continue for 60 min at RT. Then the reaction was stopped by reconstituted luciferin detection buffer. After another 20 min of incubation the plate was read on the ViewLux (Perkin Elmer) at 60 sec exposure and 2x2 binning. This protocol was carried out with Promega-Glo reagents and further information can be found at http://www.promega.com/tbs/tb325/tb325.pdf. Data were normalized to the to AC100 inhibition (57 uM ketoconazole).
Keywords: P450, CYP2D6, Luciferase, MLSMR, MLSCN, NIH Roadmap, qHTS, NCGC
Potency means the concentration at half of the fitted maximal effect.

Compound | Potency
N.N.N.N.N.N.N.N.N.N.N.N.N.N.O.O.[Ru].[Ru].[Ru] | inactive
NCCSc1nc2ccccc2s1 | inactive
O=C(CSC1=NCCN1)Nc1ccccc1 | inactive
NCCSCc1ccccc1Cl | inactive
S=C(S)NCCCn1ccnc1 | inactive
CCNc1ncc2nc(CCc3ccccc3)c(=O)n(C)c2n1 | inactive
Cn1ncc2c(NCCc3ccccc3)nc(Cl)nc21 | inactive
CCNc1ncc2nc(C)c(=O)n(Cc3cccc(OC)c3)c2n1 | inactive
N#CCCn1c(=O)c(-c2cc(F)cc(F)c2)nc2cnc(Oc3cccc(Cl)c3)nc21 | inactive
CN(CCc1ccccn1)c1ccc2c(c1)C(=O)c1ccccc1-2 | inactive
C[C@H]1CCCC=CC2C[C@H](OC(=O)CN(C)C)C[C@@H]2[C@@H](O)/C=C\C(=O)O1 (stereo not given in full) | 3.98 µM (active)
O=c1c(CCc2ccccc2)nc2cnc(Oc3ccccc3)nc2n1C[C@H]1CCCO1 | inactive
O=C1/C(=C/c2ccccc2)[C@@H](NC2CCCCC2)c2ccccc21 | inactive
CCN(CC)c1ccc(N)cc1 | inactive
COc1ccc(-n2c(=O)c(C)nc3cnc(Nc4cccc(OC)c4)nc32)cc1 | inactive
c1cc(CSSCc2ccncc2)ccn1 | inactive
Cn1ncc2c(Nc3cccc(Cl)c3)nc(Nc3cccc(Cl)c3)nc21 | inactive
c1ccc2sc(SCSc3nc4ccccc4s3)nc2c1 | inactive
CCCCNc1nc(SC)nc2nc[nH]c12 | inactive
O=c1[nH]c(SCc2ccccc2[N+](=O)[O-])nc2nc[nH]c12 | inactive

Compound | Potency
c1ccc2cc(NCNc3ccc4ccccc4c3)ccc2c1 | inactive
Cc1ccc(C2=Nc3ccccc3S[C@@H](c3cccc([N+](=O)[O-])c3)C2)cc1 | inactive
Cc1cc(Cl)nc2ccc(Cc3ccc4nc(Cl)cc(C)c4c3)cc12 | inactive
c1cncc(-c2cc(-c3cc(-c4cccnc4)n[nH]3)[nH]n2)c1 | inactive
C[C@H]1CN(S(=O)(=O)c2cccc3cnccc23)CCN1 | inactive
c1cc2c3c(c1)ccc1cccc(c13)C2 | inactive
C=CC(C)(O)CCCC(C)CCCC(C)CCCC(C)C (stereo not given) | inactive
CN(C)Cc1cc(C(F)(F)F)ccc1C(O)(c1ccccc1)c1ccccc1 | inactive
CN(C)CCCN1c2ccccc2Sc2cnccc21 | inactive
N=C1C=CC(=C(c2ccc(N)cc2)c2ccc(N)cc2)C=C1 | inactive
NCCNS(=O)(=O)c1ccc(N)cc1 | inactive
C=C[C@@]1(C)CC(=O)[C@@]2(O)[C@@]3(C)[C@H](O)CCC(C)(C)[C@@H]3[C@H](O)[C@H](OC(C)=O)[C@]2(C)O1 | inactive
CN[C@@H](c1ccncc1)[C@@H](NC)c1ccncc1 | inactive
CCOC(=O)C1=C(C)NC(=O)N[C@@H]1c1coc2cc(C)cc(C)c2c1=O | inactive
N=C(N)SCc1cccc2c(=O)cc(-c3ccccc3)oc12 | inactive
[O-][n+]1c(CN2CCCCC2)nc2cccc3c2c1-c1ccccc1-3 | inactive
COc1ccc(C(=O)Nc2ccccc2)cc1[N+](=O)[O-] | inactive
Nc1ccc(CCNc2ncnc3c2ncn3[C@@H]2O[C@@H](CO)[C@H](O)[C@@H]2O)cc1 | inactive
Cc1c(C(=O)O)c(O)cc2c1C(=O)c1c(O)c([C@H]3O[C@H](CO)[C@@H](O)[C@H](O)[C@H]3O)c(O)c(O)c1C2=O | inactive
COCCn1c(=O)c(-c2cc(F)cc(F)c2)nc2cnc(Oc3ccccc3)nc21 | inactive
